Measurements published in the supplement of paper PMC10369915.

Biological target: SHP2 N-SH2 domain T42A
Assay: log2 enrichment relative to wild-type ITIM peptide; higher = stronger binding

Binder	log2 enrichment
VFSVDYGELDE [PD-1 ITIM pTyr223 peptide variant F228E]	-1.51
GFSVDYGELDF [PD-1 ITIM pTyr223 peptide variant V218G]	0.152
VFSVDYGELGF [PD-1 ITIM pTyr223 peptide variant D227G]	-1.31
VFCVDYGELDF [PD-1 ITIM pTyr223 peptide variant S220C]	-0.382
VFSVDYGEQDF [PD-1 ITIM pTyr223 peptide variant L226Q]	-1.5
QFSVDYGELDF [PD-1 ITIM pTyr223 peptide variant V218Q]	0.0173
VFSVDYCELDF [PD-1 ITIM pTyr223 peptide variant G224C]	-0.184
VFSVDYTELDF [PD-1 ITIM pTyr223 peptide variant G224T]	0.883
VFSVDYGETDF [PD-1 ITIM pTyr223 peptide variant L226T]	-1.57
VFSVDYGELTF [PD-1 ITIM pTyr223 peptide variant D227T]	-0.714
VFSVDYGELDQ [PD-1 ITIM pTyr223 peptide variant F228Q]	-1.43
VNSVDYGELDF [PD-1 ITIM pTyr223 peptide variant F219N]	0.243
VFGVDYGELDF [PD-1 ITIM pTyr223 peptide variant S220G]	-0.124
VGSVDYGELDF [PD-1 ITIM pTyr223 peptide variant F219G]	0.639
VFTVDYGELDF [PD-1 ITIM pTyr223 peptide variant S220T]	0.338
VFSVDYGEADF [PD-1 ITIM pTyr223 peptide variant L226A]	-1.51
VFSVAYGELDF [PD-1 ITIM pTyr223 peptide variant D222A]	1.52
VFSVDYGELDD [PD-1 ITIM pTyr223 peptide variant F228D]	-1.56
VFSVDYGESDF [PD-1 ITIM pTyr223 peptide variant L226S]	-1.51
AFSVDYGELDF [PD-1 ITIM pTyr223 peptide variant V218A]	0.0307

Binder	log2 enrichment
VFSNDYGELDF [PD-1 ITIM pTyr223 peptide variant V221N]	-1.45
VFSVDYGELDG [PD-1 ITIM pTyr223 peptide variant F228G]	-1.54
VTSVDYGELDF [PD-1 ITIM pTyr223 peptide variant F219T]	0.41
VFSVDYDELDF [PD-1 ITIM pTyr223 peptide variant G224D]	-0.746
VFSVDYGELDS [PD-1 ITIM pTyr223 peptide variant F228S]	-1.4
EFSVDYGELDF [PD-1 ITIM pTyr223 peptide variant V218E]	-0.155
VFSVDYGELQF [PD-1 ITIM pTyr223 peptide variant D227Q]	-0.79
VFSVDYQELDF [PD-1 ITIM pTyr223 peptide variant G224Q]	-0.168
VFSCDYGELDF [PD-1 ITIM pTyr223 peptide variant V221C]	-0.523
VFSVDYEELDF [PD-1 ITIM pTyr223 peptide variant G224E]	-0.506
VFSVDYGSLDF [PD-1 ITIM pTyr223 peptide variant E225S]	-0.714
VFSVDYGDLDF [PD-1 ITIM pTyr223 peptide variant E225D]	-0.183
VFSVDYGENDF [PD-1 ITIM pTyr223 peptide variant L226N]	-1.33
VFSVDYGELDA [PD-1 ITIM pTyr223 peptide variant F228A]	-1.56
TFSVDYGELDF [PD-1 ITIM pTyr223 peptide variant V218T]	-0.0485
VFSVDYGELDN [PD-1 ITIM pTyr223 peptide variant F228N]	-1.38
VFSVDYGELDC [PD-1 ITIM pTyr223 peptide variant F228C]	-1.54
VFSVDYSELDF [PD-1 ITIM pTyr223 peptide variant G224S]	0.528
VFEVDYGELDF [PD-1 ITIM pTyr223 peptide variant S220E]	-0.481
SFSVDYGELDF [PD-1 ITIM pTyr223 peptide variant V218S]	0.0685

Binder	log2 enrichment
VFAVDYGELDF [PD-1 ITIM pTyr223 peptide variant S220A]	-0.133
VFSVDYGCLDF [PD-1 ITIM pTyr223 peptide variant E225C]	-0.897
VCSVDYGELDF [PD-1 ITIM pTyr223 peptide variant F219C]	-0.255
VFNVDYGELDF [PD-1 ITIM pTyr223 peptide variant S220N]	-0.0661
VFDVDYGELDF [PD-1 ITIM pTyr223 peptide variant S220D]	-0.682
VFQVDYGELDF [PD-1 ITIM pTyr223 peptide variant S220Q]	-0.0797
VFSVTYGELDF [PD-1 ITIM pTyr223 peptide variant D222T]	0.636
VFSVDYGGLDF [PD-1 ITIM pTyr223 peptide variant E225G]	-1.11
VFSTDYGELDF [PD-1 ITIM pTyr223 peptide variant V221T]	-0.962
VFSVDYNELDF [PD-1 ITIM pTyr223 peptide variant G224N]	-0.336
VFSVDYGALDF [PD-1 ITIM pTyr223 peptide variant E225A]	-0.501
VFSVDYGQLDF [PD-1 ITIM pTyr223 peptide variant E225Q]	0.0512
VFSVDYAELDF [PD-1 ITIM pTyr223 peptide variant G224A]	1
VFSDDYGELDF [PD-1 ITIM pTyr223 peptide variant V221D]	-1.38
VFSADYGELDF [PD-1 ITIM pTyr223 peptide variant V221A]	-1.17
VFSVDYGELCF [PD-1 ITIM pTyr223 peptide variant D227C]	-0.854
NFSVDYGELDF [PD-1 ITIM pTyr223 peptide variant V218N]	0.14
VHSVDYGELDF [PD-1 ITIM pTyr223 peptide variant F219H]	0.536
VFSEDYGELDF [PD-1 ITIM pTyr223 peptide variant V221E]	-1.41
VFSVDYGEEDF [PD-1 ITIM pTyr223 peptide variant L226E]	-1.51
